Data from the supplement of paper PMC7156485.

Tested on: TDF
Assay: H1.0 immunofluorescence intensity relative to DMSO (% of DMSO); higher = stronger H1.0 induction, active = 120 or more
Details: concentration: 10 µM; 24 h
Summary of the method: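 HCC1569 and TDF cells were seeded at 800 per well in 384-well plates in RPMI with 10% FBS and treated with compounds at 10 µM for 24 h at 37 °C, in triplicate. After fixation in 3.7% formaldehyde, cells were stained with a rabbit anti-H1.0 antibody, an AlexaFluor 647 secondary and DAPI, and six fields per well were imaged at ×10. H1.0 nuclear intensity or cell number is given as percent of the plate control, using the median of replicates, with HCC1569 values smoothed for positional effects.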
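Further: TDF is a line of transformed human dermal fibroblasts of mesenchymal origin.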

SMILES	H1.0 immunofluorescence intensity
CCCCCCCCCCCCCCCCOCC(COCC(F)(F)F)OP(=O)([O-])OC.[Li+] (stereo not drawn)	99.5 (inactive)
COCC(=O)OC1(CCN(C)CCCc2nc3ccccc3[nH]2)CCc2cc(F)ccc2C1C(C)C.Cl.Cl (stereo not drawn) [Mibefradil dihydrochloride]	111 (inactive)
CCCC(CCC)C(=O)NO [N-hydroxy-2-propylpentanamide]	98.7 (inactive)
CCCCCCCC(=O)OCC(CO)OC(=O)CCCCCCC (stereo not drawn) [1,2-Dioctanoyl-SN-glycerol]	92.3 (inactive)
Nc1nc(OCc2ccccc2)c2[nH]cnc2n1 [O6-benzylguanine]	101 (inactive)
NCC1OC(OC2C(N)CC(N)C(OC3OC(CO)C(O)C(N)C3O)C2O)C(N)CC1O (stereo not drawn) [Tobramycin (free base)]	107 (inactive)
COc1cc2c3cc1Oc1cc(ccc1O)CC1c4c(cc(OC)c(O)c4Oc4ccc(cc4)CC3N(C)CC2)CC[N+]1(C)C.Cl.[Cl-] (single isomer, unassigned; (+)) [(+)-Tubocuraraine chloride]	93.2 (inactive)
CN1C2CCC1CC(OC(c1ccccc1)c1ccccc1)C2.CS(=O)(=O)O (stereo not drawn) [Benztropine mesylate]	97.6 (inactive)
CCCCCCCCC=CCCCCCCCCOCC(COP(=O)([O-])OCC[N+](C)(C)C)OC(C)=O (stereo not drawn)	94 (inactive)
NC(=O)c1ccc(-c2nc(-c3ccc4c(c3)OCCO4)c(-c3ccccn3)[nH]2)cc1 [Casein Kinase I Inhibitor, D4476]	95.4 (inactive)
CCN(CC)C(C)C(=O)N1c2ccccc2Sc2ccccc21.Cl (stereo not drawn) [10-(alpha-Diethylaminopropionyl)-phenothiazine hydrochloride]	98.5 (inactive)
CCCCCCCCCCCCCCCCCCCCCCCC(=O)O [Tetracosanoic acid]	98 (inactive)
Cn1nc2c3c(cccc31)C(=O)c1ccccc1-2 [JNK Inhibitor,                    Negative Control]	90.4 (inactive)
Cl.Nc1cc(Nc2ccc(S(N)(=O)=O)cc2)ncn1	98.4 (inactive)
CC(=O)Nc1ccc(NC(=S)NC(=O)c2ccc(C(C)(C)C)cc2)cc1 [p53 Activator (Tenovin-1)]	104 (inactive)
CC1(C)C(=O)N(CCN2CCC(C(=O)c3ccc(F)cc3)CC2)c2ccccc21.Cl [LY-310,762 hydrochloride]	94.2 (inactive)
Cc1cc2nc(NCCCO)n(CC(=O)c3cc(C(C)(C)C)c(O)c(C(C)(C)C)c3)c2cc1C	97.1 (inactive)
CCCCCCC=CCCCCCCCC(=O)O [9(Z)-Hexadecenoic acid]	97.9 (inactive)
